Compound activity from PubChem BioAssay.
Rows were chosen to be rich in hits. Some 3.5% of all compounds tested hit in one or more screens of this group.
GPR151 activ = activates the human receptor GPR151; Q8TDV0; PathHunter beta-arrestin GPR151 cells, luminescence; activation, % at 11.2 µM; 650,000 tested, 1% active; in the data active means activation above about 4.9%;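 further: 0% = median of compound wells and 100% = cells with positive control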
Target sequence (Q8TDV0 whole entry, looked up): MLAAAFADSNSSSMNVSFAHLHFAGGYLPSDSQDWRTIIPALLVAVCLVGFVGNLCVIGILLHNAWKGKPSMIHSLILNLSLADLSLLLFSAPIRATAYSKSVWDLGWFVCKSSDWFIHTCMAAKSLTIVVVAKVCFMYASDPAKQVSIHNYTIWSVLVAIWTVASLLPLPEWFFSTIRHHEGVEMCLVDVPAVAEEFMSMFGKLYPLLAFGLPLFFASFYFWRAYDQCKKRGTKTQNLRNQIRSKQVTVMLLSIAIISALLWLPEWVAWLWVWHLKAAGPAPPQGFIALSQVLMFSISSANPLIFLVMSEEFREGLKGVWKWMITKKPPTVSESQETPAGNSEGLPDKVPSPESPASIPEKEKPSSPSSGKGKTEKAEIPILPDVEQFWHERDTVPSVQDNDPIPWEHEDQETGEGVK
FBW7 activator = human FBW7 E3 ligase activation, primary screen; Q969H0; AlphaScreen FBW7–phospho-cyclin E peptide binding, activator screen; normalized activity (activation), % at 26.1 µM; 650,000 tested, 0.13% active; AID 1259310; in the data active means normalized activity above about 1.9%;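 further: purified mutant Fbw7 with reduced substrate affinity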
TEAD-YAP block = TEAD-YAP interaction inhibition. 640,000 tested, 1.4% active. inhibition, % at 9.12 µM. HEK-TIYL cells, TEAD-Gal4/YAP UAS-luciferase luminescence; in the data active means inhibition above about 32%;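 further: 0% = median of test compound wells and 100% = reference inhibitor wells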
MITF inh = inhibitors of human MITF; O75030; inhibition, % at 2.6 µM; 650,000 tested, 0.91% active; AlphaScreen MITF homodimerization, bead proximity signal; AID 1259374; in the data active means inhibition above about 50%;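 further: 0% = vehicle wells with protein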
* marks the source's active call; other numbers are inactive results.

SMILES	GPR151 activ	FBW7 activator	TEAD-YAP block	MITF inh
C#CCN1CCC(NC(C)=O)(c2ccc(C)cc2)CC1	0.3	0.2	-9.8	-12.4
COc1ccc(Cl)cc1NC(=O)n1cc(C)cn1	-0.9	0.2	5.6	5.6
COc1cc(NC(=O)c2ccc(-c3ccc(N4CCN(C)CC4)cc3)s2)cc(OC)c1OC	0.2	-0.1	61.8*	9.7
CC1CCCN(c2ncnc3ccc([N+](=O)[O-])cc23)C1 (stereo not drawn)	0.9	-0.2	35.1*	1.3
CSc1nc(Nc2ccnc(Nc3ccc(N4CCOCC4)cc3)c2)c(C(N)=O)s1	-0.1	-0.6	41.4*	8.5
COc1cc(S(=O)(=O)Nc2ccccc2)ccc1NC(=O)CC(C)C	0.5	0.0	9.4	0.7
CCOC(=O)N1CCN(c2c(NC3CCCCCCC3)c(=O)c2=O)CC1	2.8	-0.1	2.1	2.6
O=C(/C=C/Nc1ccccc1I)c1ccccn1	-4.9	0.0	80.3*	8.9
COc1cc([N+](=O)[O-])ccc1N/C=C/C(=O)c1ccc(Cl)cc1	0.1	0.5	-16.7	9.3
COc1cccc(C2=CC(c3ccc(OC)cc3OC)n3nnnc3N2)c1 (stereo not drawn)	2.8	-0.2	47.9*	1.8
Cc1nc2ncnn2c(NCc2ccc(F)cc2)c1C	4.8	1.1	45.4*	17.1
NC(=O)c1ccc(Nc2cc(-c3ccccc3)ccn2)cc1	-0.3	1.0	-78.2	11.2
O=C(CN1C(=O)c2ccccc2C1=O)NCCCn1ccnc1	0.0	0.0	-3.0	8.5
COc1ccccc1N(C=O)/C=C1\Sc2ccccc2C1=O	-2.4	0.1	54.6*	0.4
O=C(NCc1nc2ccccc2[nH]1)c1ccc2nc(-c3ccc(N4CCOCC4)nc3)sc2c1	0.1	6.9*	-49.0	2.0
COc1cccc(C(=O)COC(=O)CCC(=O)Nc2ccc([N+](=O)[O-])cc2)c1	1.4	-0.1	0.3	-0.2
C=CCSC(=C(C#N)C#N)c1cc2c([nH]1)CCCC2	-0.6	-0.5	50.6*	10.1
CC(=O)Nc1nc(SCC(=O)Nc2nccs2)[nH]c(=O)c1NC(=O)c1ccccc1	-0.7	0.2	2.6	0.9
CCOC(=O)CSc1nc2c(sc(=S)n2-c2ccccc2C)c(=O)n1-c1ccccc1OC	0.4	0.3	16.4	-6.6
CC(=O)N1CCc2c(sc(NC(=O)CCc3ccccc3)c2C#N)C1	0.7	-0.1	53.6*	-3.7
COc1ccc(-n2nnnc2C2(Nc3cccc(Cl)c3)CCCCC2)cc1	0.5	0.1	48.4*	-4.6
O=C1N=C(N2CCOCC2)S/C1=C/c1ccc(O)cc1	-0.1	-0.3	47.0*	8.0
Cc1cc(Nc2ccc3c(c2)OCO3)nc(Cl)n1	0.2	0.0	-16.0	11.7
O=C1CCCN1CC1CCCN(c2nc3nonc3nc2N2CCCCCC2)C1 (stereo not drawn)	-1.3	0.1	4.8	7.4
COc1cc(Nc2nccn3c(-c4ccc5ccccc5c4)cnc23)cc(OC)c1OC	1.8	-0.1	53.9*	-9.3
SMILES	GPR151 activ	FBW7 activator	TEAD-YAP block	MITF inh
N#Cc1c(NC(=O)COc2cccc3ccccc23)sc2c1CCCC2	1.5	2.0*	-10.8	15.3
COc1ccc(OC)c(S(=O)(=O)Oc2c(C)cccc2C)c1	2.7	-0.1	-2.6	-4.8
Cc1ccc(-c2nc(-c3nonc3N)no2)cc1	1.6	0.1	-30.4	8.5
CCCCSCCCNC(=O)Nc1ccc(Cl)cc1	-0.3	0.1	-2.8	3.9
COc1cccc(-c2noc(CCC(=O)O)n2)c1	-1.8	0.1	0.9	14.9
O=[N+]([O-])c1ccc(OCCCNCc2ccco2)cc1	-0.1	0.0	-3.8	31.8
COc1cc(C(Nc2cc(C)ccn2)c2ccc3cccnc3c2O)ccc1O (stereo not drawn)	0.8	-0.4	-11.2	54.3*
Cc1csc(NC(=O)c2sc3nc(C)c4c(c3c2N)CCCC4)n1	0.3	0.0	94.3*	-2.8
OCCC1CCCCN1c1ccnc2c(-c3cccc(F)c3)cnn12 (stereo not drawn)	0.4	-0.2	93.3*	-18.4
CCC(C)NC(=O)c1cnc(N2CCN(c3ccccc3OC)CC2)c2ccccc12 (stereo not drawn)	-0.5	0.4	13.8	16.4
Cc1cccc(C(=O)Nc2cc(C)nn2-c2nc(C)cc(=O)[nH]2)c1	0.1	-0.1	0.5	6.0
O=C(Nc1ccc(Oc2cccnc2)cc1)C1CCN(Cc2cc(Cl)ccc2O)CC1	-1.1	0.0	44.3*	16.8
O=S(=O)(c1ccc(F)cc1)N1CCN(C2CCCCCC2)CC1	-1.0	0.0	-8.7	31.7
COc1ccc(/C=N/NC(=O)COc2cc(C)ccc2C(C)C)cc1O	0.9	0.0	63.4*	1.3
CCC(C)OC(=O)C1=C(C)NC2=C(C(=O)CC(c3ccccc3)C2)C1c1cccc2ccccc12 (stereo not drawn)	0.2	2.2*	9.3	6.3
ClCc1nc2cc3ccccc3cc2[nH]1	0.3	-0.2	40.3*	-2.9
CCOc1cc(/C=C2\C(=O)N(c3cccc(C(=O)O)c3)N=C2C)cc(Cl)c1OC	-0.9	-1.2	-1.8	60.8*
c1ccc(C(CCn2ccnc2)Nc2nncc(-c3ccc4c(c3)OCO4)n2)cc1 (stereo not drawn)	-1.2	-0.3	44.6*	6.4
c1ccc(-n2cnc3c(NCc4nc5ccccc5[nH]4)nc(N4CCOCC4)nc32)cc1	-0.1	0.0	82.2*	10.4
COc1ccc2[nH]c(=O)c(CN(CC3CCCO3)S(=O)(=O)c3ccccc3F)cc2c1 (stereo not drawn)	0.8	0.3	33.8*	2.6
O=C(N/N=C/c1ccccc1O)/C(=C\c1cccs1)NC(=O)c1ccccc1	1.2	0.0	13.9	-41.9
Cc1sc2ncnc(NCc3ccncc3)c2c1C	1.0	-0.1	-0.1	1.9
O=C(/C=C/c1ccc(F)cc1)N1CCN(Cc2ccccc2)CC1	0.0	-0.1	-25.6	-6.7
CCc1ccc(S(=O)(=O)Nc2cc3c4c(oc3c3ccccc23)CCC(C(C)(C)C)C4)cc1 (stereo not drawn)	-0.4	0.2	-1.5	8.6
CCOc1cc(/C=C(\C#N)C(=O)OC(C)C)cc(Cl)c1OCC(=O)N(C)C	1.0	-0.1	0.6	-4.1
SMILES	GPR151 activ	FBW7 activator	TEAD-YAP block	MITF inh
Nc1nnc(SCC(=O)N2N=C(c3ccc4ccccc4c3)CC2c2ccccc2)s1 (stereo not drawn)	-1.5	0.0	51.2*	-0.1
NC(=O)c1ccccc1NC(=O)Cc1cccs1	-0.3	0.0	3.0	2.0
O=C(Nc1nc(-c2cc(Cl)sc2Cl)cs1)c1ccc([N+](=O)[O-])s1	-0.8	-0.2	66.9*	0.5
CCCCCNC(=O)C(=O)NCC1CCCN1S(=O)(=O)c1ccc(C)cc1 (stereo not drawn)	0.8	0.1	49.1*	-3.4
C/C(=N\NC(=O)c1cc(C)nc2ccccc12)c1ccccc1O	1.7	-0.6	53.3*	-20.0
Cn1cccc1CN1CC[C@H]2[C@H](CCC(=O)N2Cc2ccc(F)cc2)C1	-1.6	0.0	6.9	5.9
Cc1nn2c(=O)c3c4c(sc3nc2c2ccccc12)CCCC4	0.0	0.0	52.1*	2.2
CC(C)c1ccc(C(=O)CSc2ncn[nH]2)cc1	-2.2	0.2	37.2*	4.3
Cn1c(=O)c(Cc2ccccc2C(F)(F)F)nc2ccccc21	-0.8	0.1	3.5	-6.0
COc1ccc(C2C(C#N)=C(N)Oc3c2sc2ccccc32)c(OC)c1 (stereo not drawn)	-0.8	-0.1	64.3*	-2.6
